Whole data set: some 33,000 sequences, median “E-score (-0.5 to 0.5)” near -0.017, cut for the highest 2% near 0.3. What follows is part of a selection rich in the highest values, with near analogues and random picks from the rest.
The sequences below were run against T1, Sut1 (UniProt P53032) (assay: PBM E-score (8-mer binding enrichment) (E-score (-0.5 to 0.5)); higher = stronger / more preferred TF binding). Details: protein concentration: 200 nM; construct: GST-full length.
T1 sequence: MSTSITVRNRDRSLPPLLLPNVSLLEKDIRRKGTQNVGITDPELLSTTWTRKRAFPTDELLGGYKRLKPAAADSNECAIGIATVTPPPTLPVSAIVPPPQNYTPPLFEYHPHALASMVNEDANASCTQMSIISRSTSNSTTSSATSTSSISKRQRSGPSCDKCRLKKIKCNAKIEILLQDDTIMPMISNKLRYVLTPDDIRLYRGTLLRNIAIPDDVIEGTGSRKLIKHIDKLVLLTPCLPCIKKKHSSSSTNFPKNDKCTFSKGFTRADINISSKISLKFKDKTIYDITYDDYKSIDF
Procedure: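 Universal 'all 10-mer' protein binding microarrays (Agilent AMADID 015681) probed with GST-tagged S. cerevisiae TFs (full-length or DBD) made by in vitro transcription/translation (PURExpress), about 100-200 nM. Bound TF was detected with fluorescent anti-GST. Each ungapped 8-mer (which stands for itself and its reverse complement) is scored by the PBM enrichment score (E-score), a modified Wilcoxon-Mann-Whitney statistic from -0.5 to +0.5, computed with the Universal PBM Analysis Suite. Scale: above 0.35 generally sequence-specific binding.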

Sequence | PBM E-score
GCATTCGA | 0.0434
CGCATTCC | -0.284
GTTATTTA | 0.257
ATCATACG | 0.157
TAGAATAA | 0.207
GAGCCGGA | 0.254
TAAATAAA | 0.247
ACTCCGCC | 0.438
GACGGAGC | 0.231
ACAAGTCC | 0.374
CGAAATAA | 0.313
TCCGGTAA | 0.384
AATATACT | 0.277
GCGGAGGA | -0.161
ACAGCGTG | -0.171
ACGTAACT | 0.009
CGAGTTCA | -0.149
TACACGGA | 0.335
AATCCGCG | -0.103
AGCAGGTC | -0.176
ATGCTAGA | 0.0093
AATCCGCT | -0.0383
AGAAACCT | 0.149
GCCTCGGA | 0.198
AAAATTAC | 0.237

Sequence | PBM E-score
GCGGAAAA | 0.174
GACCGAAC | 0.0271
ATATTATA | 0.249
CTTAGTCC | 0.113
AAGATAGG | 0.013
CCCGGGAA | -0.03
CGGGAGAG | -0.0788
AGCTCCGC | 0.331
CTGTCCTA | -0.0818
ACGGAGTA | 0.473
ACCGGAGG | 0.133
GTTTCAAA | 0.212
TCCGTTAA | 0.326
GGGAGTCA | -0.126
GGTCCGAA | 0.437
AGTGTAGC | -0.123
AAAATAGA | 0.319
GATAAATA | 0.325
AATAATAA | 0.304
ACTCCGCA | 0.473
CAAGCGGC | -0.0127
AGTAATAC | 0.133
GGGACCTA | 0.0551
AAAAAAAA | 0.228
AATAATGT | 0.235

Sequence | PBM E-score
CCCCGGCG | -0.00882
CAGGAGAA | 0.0231
TGCCTAAA | -0.00993
TCTCAGAA | -0.12
AGGGGATC | -0.134
AGTGAATA | 0.177
CCGACAAG | 0.115
ATAAAGAG | 0.0458
GCAACGGA | 0.306
ACTTCGGG | 0.0676
CGGAGCAA | 0.311
CTTCCGGA | 0.347
ATCCTCAT | -0.0846
ATGTTCGG | 0.181
TATTCGAA | 0.0804
AGGATAAT | 0.113
GGGAGTAA | 0.0687
GAAGTCTA | 0.0111
ACTGAGAC | 0.00875
CTGTAATA | 0.218
AATCTGGT | 0.047
CAGTATTA | 0.0764
ACCCCGGA | 0.426
CGTCGGAA | 0.196
TCGGAACA | 0.303

Sequence | PBM E-score
CGTTATAA | 0.135
CCGACACC | -0.0623
AGTCCGGG | 0.485
CCAAAAGG | -0.0868
CGGACTGA | 0.298
GTTGTTGA | 0.0996
AACTCGCT | 0.0435
GCTTTGAA | -0.00621
AATCGCAT | 0.0231
CTCCGTAA | 0.328
GACTCCAC | 0.0104
CTCCTCCA | -0.147
AGAGCGGG | -0.0998
ACTATATC | 0.209
AAGTGATT | 0.237
TATCGGAA | 0.26
ACGGACTG | 0.22
CGGTTTTC | 0.176
ACCGGTAA | -0.0335
AAACCTAT | 0.123
ACAACAGT | 0.0455
CCCAGCCG | -0.222
GGTTCGCA | -0.0674
CTGAGATC | -0.209
CCCCGGAA | 0.216

Sequence | PBM E-score
AGAACTCC | 0.31
GCCCGAAA | 0.111
CGCCGCGA | 0.0357
GGTGAGAA | 0.137
CTCTCAGA | -0.139
TCACCCCA | -0.0213
ATTTAACA | 0.213
CGACAGCA | -0.0542
GTGGGGAA | 0.0142
CACCGGTA | -0.12
CTCGGACA | 0.354
CAACGCAA | 0.111
ATAAAATA | 0.323
AGACGGAG | 0.322
ATCGGCGC | -0.0591
ATACCGGA | 0.326
ACCGGCAA | -0.198
ATATTCAG | 0.04
GCATCAAA | 0.14
GCCTTGCC | -0.155
GCGCCTCA | -0.0448
AGAGTATA | 0.00921
GATTCCGA | 0.337
CACGGAGC | 0.354
AAAATCGC | 0.159

Sequence | PBM E-score
TAATCGGA | 0.308
AAACGGAA | 0.331
AGTCTCCA | -0.229
CCGACTCC | 0.321
AGCGGACC | 0.00064
GTTCCAGA | -0.0427
CGGACTAG | 0.452
GATACAAA | 0.112
CTTGTATA | 0.166
ATAATTTG | 0.249
ATGGGGAA | -0.0455
GCCGTCCA | 0.00979
TCGACAAA | 0.213
CTTCCATA | 0.00613
AGGACTGA | -0.109
ACGGTGCC | -0.0952
ACCATAAC | 0.0292
CTTTCGTA | 0.0877
GACCCCGA | 0.0897
TCTTTTCA | 0.178
TAATGAAA | 0.154
CTACCAAC | 0.0725
GACGCAGC | -0.199
AGCAGTTC | 0.0132
GGCTCATA | -0.0389

Sequence | PBM E-score
GAAATTGC | -0.0449
CTACGGAG | 0.381
TGCGTTAA | -0.00864
GTATAACA | 0.215
CGTGAAGA | -0.026
AGGAATTC | -0.203
TAGCTATA | -0.0172
CCCATATC | -0.043
ATATTTAA | 0.303
GGGAATAC | -0.0577
CTGGTAAA | 0.141
GCCGGACC | 0.198
CGTAAGAC | -0.071
AGCTCCTG | -0.238
CTCGGACC | 0.368
CCCCGACA | 0.0397
GGACATCA | 0.3
ATAAATAC | 0.275
GCGATCCA | -0.121
AACTTATG | 0.0687
CTACAAAC | 0.0828
GCCGGCAA | 0.144

Source: the supplement of paper PMC3334620
